Assay outcomes (PubChem BioAssay)
BoNT A protease: BoNT A light chain protease inhibition | multiplex microsphere protease substrate cleavage, flow cytometry | hit rate 0.17% among 360,000 | AID 588499 | inhibition, % at 10 µM; further: plate controls were buffer without enzyme for full effect and enzyme alone for no effect
Bead autofluor: compound fluorescence in toxin protease inhibitor counterscreen; compound autofluorescence counterscreen, microsphere flow cytometry; hits give high values; AID 624483; fluorescence intensity (concentration not given with the values); hit rate 3.1% among 360,000; in the data active means fluorescence intensity above about 16000; inconclusive means no clear call, values can overlap the other calls
MazF activator: MazEF (E. coli) toxin RNase activation | AID 504720 | FAM/BHQ RNA-DNA oligo cleavage fluorescence, 5 h | activation, % at 20 µM | hit rate 0.32% among 350,000 | P0AE70; in the data active means activation above about 50%
Anthrax LF inh2: blocks Bacillus anthracis lethal factor protease. inhibition, % at 10 µM. hit rate 0.12% among 360,000. multiplex microsphere protease cleavage assay, LF. P15917; further: plate controls were buffer without enzyme for full effect and enzyme alone for no effect
SSB-PriA inh: inhibitors of Klebsiella pneumoniae PriA binding to SSB C-terminal tail | AID 1272365 | inhibition, % at 33 µM | hit rate 0.6% among 430,000 | AlphaScreen SSBct-PriA binding, biotinylated peptide; in the data active means inhibition mostly above about 37%, no sharp cut-off; inactive means mostly below about 20%;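 further: plate controls were negative control peptide for no effect and reference peptide for full effect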
BoNT-F LC inh: inhibitors of Botulinum neurotoxin F light chain protease; Multiplex microsphere protease cleavage assay, flow cytometry; hit rate 0.22% among 360,000; inhibition, % at 10 µM; in the data active means inhibition above about 35%, passing the limit was not always enough; inconclusive means no clear call, values can overlap the other calls; further: plate controls were buffer without enzyme for full effect and enzyme alone for no effect
Numbers without * were called inactive; ? = inconclusive; / = not tested or not shown. An excerpt weighted towards active compounds, which were near 3.3% of everything screened. Unless noted, no stated cut-off is given here; in the data, active means inhibition above about 30%; inconclusive means no clear call, values can overlap the other calls; inactive means below that.

SMILES	BoNT A protease	Bead autofluor	MazF activator	Anthrax LF inh2	SSB-PriA inh	BoNT-F LC inh
CCCCNC(=O)/C(C#N)=c1\s/c(=C\c2ccccc2OC(F)F)c(=O)n1CCCOC	0	10752	85*	-3	/	3
Cc1ccc2c(CNCc3ccco3)cc(=O)oc2c1	0	23320*	-1	-3	3	0
O=c1c2ccc(Cl)cc2nc2sc(Nc3ccc(F)cc3F)nn12	/	/	/	/	-15	/
O=C(NCc1ccccc1Cl)C(=O)N1CCN(Cc2ccc3c(c2)OCO3)CC1	/	/	/	/	-1	/
CCOC(=O)c1ccc(NC2SC(=O)N(c3ccc(C)c(C)c3)C2=O)cc1 (configuration not stated)	/	/	/	/	-2	/
CCc1cc(C)cc(OCCNC(=O)c2ncn[nH]2)c1	1	7845	-2	6	-1	-3
CN1CCCCCC1=Nc1ccc([N+](=O)[O-])cc1	0	2847	4	1	-2	39*
Cc1ccc(-c2nc(CSc3nc4c(c(=O)[nH]3)CN(Cc3ccc(Cl)cc3)CC4)c(C)o2)cc1	/	/	/	/	4	/
CCc1ccc2[nH]c(=O)c(C(c3nnnn3Cc3ccc(OC)cc3)N3CCOCC3)cc2c1 (configuration not stated)	0	16212*	1	-3	1	2
Cn1c(CN2CCCC2)nc2cc(NC(=O)C3CCCCC3)ccc21	0	17014*	2	1	-8	0
COc1ccc(C2=NN(C(=O)CN3CCCCC3)C(c3ccc(OC)cc3)C2)cc1 (configuration not stated)	?	4424	7	-2	5	?
COc1cccc(C2CC(c3ccccc3)Nc3ncnn32)c1 (configuration not stated)	0	22399*	-3	0	-4	0
O=C(NCc1ccccc1)C1CC2CCCC(C1)C2=O (configuration not stated)	?	17138*	-18	-12	-3	12
CCC(C(=O)N1CCN(c2ncccn2)CC1)c1ccccc1 (configuration not stated)	1	3842	7	2	1	6
Cn1nnnc1SCC(=O)Nc1cc(C(=O)O)cc(C(=O)O)c1	?	17115*	-2	2	-13	-5
O=C(c1cc2cc(F)ccc2s1)N1C2CCC1CC(S(=O)(=O)c1ccccc1)C2 (configuration not stated)	/	/	/	/	77*	/
Cc1[nH]nc2nc3ccc(Cl)cc3c(-c3ccccc3)c12	/	/	/	/	-12	/
O=S(=O)(Nc1ccc2c(c1)nc1n2CCOC1)c1ccccc1	6	19895*	-8	2	1	12
CCCN1CCCc2cc(CCNC(=O)COc3ccccc3)ccc21	/	/	/	/	95*	/
Cc1onc(-c2c(F)cccc2Cl)c1C(=O)NC1=NCCS1	0	7911	5	1	-15	-4
CSc1ccc(/C=C/C(=O)c2c(O)cc(C)oc2=O)cc1	-2	4310	18	-2	-6	45*
CCOc1ccc(C(=O)N(CN2CCCC2=O)c2ccccc2)cc1	?	19439*	-5	0	-17	0
Cc1ccccc1C=Nn1c(-c2ccccn2)n[nH]c1=S	/	/	/	/	59*	/
CCn1c(SCC(=O)N2CCN(c3ccc(F)cc3)CC2)nnc1-c1ccncc1	-2	20103*	-4	1	-13	-4
COc1cc(CS(=O)(=O)c2nc3ccccc3n2CCN2CCCC2)cc(OC)c1	/	/	/	/	-12	/
SMILES	BoNT A protease	Bead autofluor	MazF activator	Anthrax LF inh2	SSB-PriA inh	BoNT-F LC inh
COc1ccccc1CCNC(=O)C1CN(C(=O)c2ccc3c(c2)OCO3)C1	/	/	/	/	-15	/
O=C(CN1C(=O)C(=O)c2ccccc21)c1ccccc1	3	2901	12	18	0	5
CCOc1ccc(NC(=O)N(CCN2CCOCC2)Cc2ccc3c(c2)CCCN3CC)cc1	0	3657	8	-3	16	-10
O=C(NCc1cc(-c2ccco2)on1)c1ccc(Br)o1	/	/	/	/	39*	/
Ic1cccc2cccnc12	/	/	/	/	33	/
C[C@](O)(CNC(=O)c1c(F)cccc1F)c1cc2ccccc2o1	/	/	/	/	-6	/
COc1ccc(S(=O)(=O)Nc2ccc(C(=O)Nc3nc(-c4ccccn4)cs3)cc2)cc1	/	/	/	/	95*	/
Cn1cnnc1S(=O)(=O)C1CCN(S(=O)(=O)CCCOc2ccccc2)CC1	/	/	/	/	-9	/
O=c1c2ccccc2sn1-c1cc(S(=O)(=O)N2CCOCC2)ccc1N1CCOCC1	83*	9835	-1	1	2	23
Cc1ccc(C)c(NC(=O)c2nnn(Cc3ccccc3C)c2N)c1	-1	23851*	-1	-2	-16	-3
S=c1[nH]nc(C2CC2c2ccc(Cl)cc2)n1-c1ccc(Cl)cc1 (configuration not stated)	0	1983	-3	0	4	3
COc1ccc(NC(=O)C(c2cc3c(cc2[N+](=O)[O-])OCO3)N(C)Cc2ccccc2)cc1 (configuration not stated)	-1	11557	0	-5	47*	-13
N#C/C(=C/c1cn[nH]c1-c1ccccc1)C(=O)Nc1cccc(Cl)c1Cl	/	/	/	/	-1	/
O=C(NCCn1nc(C(F)(F)F)c2c1CCCC2)[C@@H]1CC=CCC1	/	/	/	/	-11	/
COc1ccc(NC(=O)c2cccnc2N2CCCCC2)cc1	0	2444	-5	-2	-11	2
Cc1cc(C(=O)Nc2nnc(-c3ccc4c(c3)OCO4)o2)no1	/	/	/	/	-21	/
C/C(=N\OC(=O)c1ccc(Cl)cc1)c1nccs1	-2	24861*	3	-2	/	-5
CC1(C)CC(=O)C(C=NCCN2CCN(C(=O)Cc3ccc(F)cc3)CC2)=C(O)C1	-1	19988*	-4	3	0	0
CC1CCCN(C(=O)c2cc(F)c(F)cc2Cl)C1 (configuration not stated)	2	22587*	9	-4	-9	-5
CCCCc1ccc2nc(Cl)sc2c1	/	/	/	/	-3	/
Cc1cccc(OCc2nc(-c3ccccn3)n[nH]2)c1	-1	2547	1	2	90*	-8
Cc1sc2c(c1C)C(c1ccc(C(C)(C)C)cc1)=NCC(=O)N2CC(=O)Nc1nccs1	-1	22414*	-3	-2	-2	-3
CC(=NNC(=O)Cc1ccc(Cl)cc1)c1ccc(F)cc1	/	/	/	/	-14	/
COC(=O)c1c(NC(=O)C2CCC2)sc(C(=O)N(C)C)c1C	?	17349*	2	1	-1	-6
O=C(NC(=S)NCCN1CCOCC1)c1cccc(Cl)c1	-1	22268*	-3	1	-24	-2
Cc1cc(N2CCN(c3ccccc3)CC2)nc(N)n1	?	20567*	-1	1	0	-2
